From PubChem BioAssay AID1159580 (chemical genetic matrix, 2015)
Out of some 5,500 compounds screened, about 2,000 (36%) were called active. Not shown: some 18% with an inconclusive outcome. Cut-off read from the data, not from the text of the source: active = normalized growth mostly below about 0.91 (no sharp cut-off); inconclusive = no clear call, values can overlap the other calls; inactive = mostly above about 0.92. This is one part of the list.

Experiment: chemical genetic growth profiling, strain panel (AID 1159580);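 note: tested at 20 µM; growth read once vehicle control cultures reached saturation at 30 °C; 1 = growth at the plate median or of vehicle wells; lower values mean less growth of the strain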
Conditions: growth OD

Measured: normalized growth

CC(C)[C@]12O[C@H]1[C@@H]1O[C@@]13[C@@]1(C)CCC4=C(COC4=O)[C@@H]1C[C@@H]1O[C@@]13C2=O
inactive: S. cerevisiae deletion strains, locus YAL013W, strain DEP1, hits give low values 1.01 | S. cerevisiae deletion strains, locus YBR021W, strain FUR4, hits give low values 0.991 | S. cerevisiae deletion strains, locus YBR229C, strain ROT2, hits give low values 1.01 | S. cerevisiae deletion strains, locus YCL029C, strain bik1, hits give low values 0.998 | S. cerevisiae deletion strains, locus YDL035C, strain GPR1, hits give low values 1.01 | S. cerevisiae deletion strains, locus YDL074C, strain BRE1, hits give low values 1.03 | S. cerevisiae deletion strains, locus YDL101C, strain DUN1, hits give low values 1.02 | S. cerevisiae deletion strains, locus YDL134C, strain PPH21, hits give low values 1.01 | S. cerevisiae deletion strains, locus YDL185W, strain tfp1, hits give low values 1 | S. cerevisiae deletion strains, locus YDL192W, strain arf1, hits give low values 0.994 | S. cerevisiae deletion strains, locus YDR101C, strain arx1, hits give low values 0.977 | S. cerevisiae deletion strains, locus YDR150W, strain NUM1, hits give low values 1.02 | S. cerevisiae deletion strains, locus YDR162C, strain NBP2, hits give low values 1.02 | S. cerevisiae deletion strains, locus YDR318W, strain mcm21, hits give low values 0.979 | S. cerevisiae deletion strains, locus YDR388W, hits give low values 0.996 | S. cerevisiae deletion strains, locus YDR502C, strain sam2, hits give low values 1.01 | S. cerevisiae deletion strains, locus YEL061C, strain CIN8, hits give low values 1.01 | S. cerevisiae deletion strains, locus YER110C, hits give low values 0.987 | S. cerevisiae deletion strains, locus YER155C, strain BEM2, hits give low values 1.02 | S. cerevisiae deletion strains, locus YER167W, strain BCK2, hits give low values 1.01 | S. cerevisiae deletion strains, locus YGL078C, strain dbp3, hits give low values 1.01 | S. cerevisiae deletion strains, locus YGL086W, strain mad1, hits give low values 0.988 | S. cerevisiae deletion strains, locus YGL248W, strain PDE1, hits give low values 1.01 | S. cerevisiae deletion strains, locus YGR078C, strain PAC10, hits give low values 1.02 | S. cerevisiae deletion strains, locus YGR135W, strain pre9, hits give low values 0.995 | S. cerevisiae deletion strains, locus YGR229C, strain SMI1, hits give low values 1.01 | S. cerevisiae deletion strains, locus YGR252W, strain gcn5, hits give low values 0.922 | S. cerevisiae deletion strains, locus YHR030C, strain SLT2, hits give low values 1.01 | S. cerevisiae deletion strains, locus YHR079C, strain IRE1 (second series), hits give low values 0.992 | S. cerevisiae deletion strains, locus YHR094C, strain hxt1, hits give low values 0.991 | S. cerevisiae deletion strains, locus YHR129C, strain ARP1, hits give low values 1.01 | S. cerevisiae deletion strains, locus YHR200W, strain rpn10, hits give low values 0.997 | S. cerevisiae deletion strains, locus YIL066C, strain RNR3, hits give low values 1 | S. cerevisiae deletion strains, locus YIL073C, strain SPO22, hits give low values 0.958 | S. cerevisiae deletion strains, locus YIL125W, strain kgd1, hits give low values 1.01 | S. cerevisiae deletion strains, locus YIR030C, strain dcg1, hits give low values 0.998 | S. cerevisiae deletion strains, locus YJL095W, strain BCK1, hits give low values 1 | S. cerevisiae deletion strains, locus YJL134W, strain LCB3, hits give low values 1.01 | S. cerevisiae deletion strains, locus YJL168C, strain set2, hits give low values 0.993 | S. cerevisiae deletion strains, locus YJL187C, strain SWE1 (second series), hits give low values 1.02 | S. cerevisiae deletion strains, locus YJR043C, strain POL32, hits give low values 0.987 | S. cerevisiae deletion strains, locus YJR075W, strain HOC1, hits give low values 1.02 | S. cerevisiae deletion strains, locus YKL009W, strain mrt4, hits give low values 0.994 | S. cerevisiae deletion strains, locus YKL068W, hits give low values 0.994 | S. cerevisiae deletion strains, locus YKL085W, strain MDH1 (second series), hits give low values 0.997 | S. cerevisiae deletion strains, locus YKL085W, strain MDH1, hits give low values 0.997 | S. cerevisiae deletion strains, locus YKL190W, strain CNB1, hits give low values 1.01 | S. cerevisiae deletion strains, locus YKR001C, strain vps1, hits give low values 0.997 | S. cerevisiae deletion strains, locus YLR039C, strain RIC1, hits give low values 1.01 | S. cerevisiae deletion strains, locus YLR058C, strain SHM2, hits give low values 1.01 | S. cerevisiae deletion strains, locus YLR102C, strain apc9, hits give low values 1 | S. cerevisiae deletion strains, locus YLR262C, strain YPT6, hits give low values 0.979 | S. cerevisiae deletion strains, locus YLR268W, strain sec22, hits give low values 0.984 | S. cerevisiae deletion strains, locus YLR330W, strain CHS5, hits give low values 1.01 | S. cerevisiae deletion strains, locus YLR342W, strain FKS1 (second series), hits give low values 0.978 | S. cerevisiae deletion strains, locus YLR371W, strain rom2, hits give low values 1 | S. cerevisiae deletion strains, locus YLR418C, strain cdc73, hits give low values 0.995 | S. cerevisiae deletion strains, locus YML016C, strain PPZ1, hits give low values 1.01 | S. cerevisiae deletion strains, locus YML032C, strain rad52, hits give low values 0.972 | S. cerevisiae deletion strains, locus YML124C, strain tub3, hits give low values 0.996 | S. cerevisiae deletion strains, locus YMR078C, strain ctf18, hits give low values 0.989 | S. cerevisiae deletion strains, locus YMR223W, strain ubp8, hits give low values 0.976 | S. cerevisiae deletion strains, locus YMR263W, strain SAP30, hits give low values 1.03 | S. cerevisiae deletion strains, locus YMR307W, strain GAS1, hits give low values 1.04 | S. cerevisiae deletion strains, locus YNL067W, strain RPL9B, hits give low values 1.02 | S. cerevisiae deletion strains, locus YNL128W, strain TEP1, hits give low values 1.03 | S. cerevisiae deletion strains, locus YNL153C, strain GIM3, hits give low values 1.03 | S. cerevisiae deletion strains, locus YNL233W, strain BNI4, hits give low values 1.04 | S. cerevisiae deletion strains, locus YNL250W, strain rad50, hits give low values 0.992 | S. cerevisiae deletion strains, locus YNL271C, strain bni1, hits give low values 0.998 | S. cerevisiae deletion strains, locus YNL298W, strain CLA4, hits give low values 1.01 | S. cerevisiae deletion strains, locus YNL307C, strain MCK1, hits give low values 0.983 | S. cerevisiae deletion strains, locus YNL322C, strain KRE1, hits give low values 1.01 | S. cerevisiae deletion strains, locus YNR052C, strain pop2, hits give low values 0.978 | S. cerevisiae deletion strains, locus YOL006C, strain TOP1, hits give low values 1.01 | S. cerevisiae deletion strains, locus YOL012C, strain htz1 0.999 | S. cerevisiae deletion strains, locus YOL147C, strain pex11, hits give low values 0.996 | S. cerevisiae deletion strains, locus YOR061W, strain CKA2, hits give low values 1.01 | S. cerevisiae deletion strains, locus YOR069W, strain VPS5, hits give low values 1.01 | S. cerevisiae deletion strains, locus YOR136W, strain idh2, hits give low values 0.99 | S. cerevisiae deletion strains, locus YOR144C, strain elg1, hits give low values 0.997 | S. cerevisiae deletion strains, locus YOR184W, strain ser1, hits give low values 0.966 | S. cerevisiae deletion strains, locus YOR316C, strain cot1, hits give low values 0.997 | S. cerevisiae deletion strains, locus YPL055C, strain LGE1, hits give low values 1.06 | S. cerevisiae deletion strains, locus YPL241C, strain CIN2, hits give low values 1.01 | S. cerevisiae deletion strains, locus YPR119W, strain clb2, hits give low values 0.999 | S. cerevisiae deletion strains, locus YPR141C, strain kar3, hits give low values 0.987 | S. cerevisiae deletion strains, locus YPR163C, strain tif3, hits give low values 1 | S. cerevisiae deletion strains, locus YPR167C, strain met16, hits give low values 0.99 | S. cerevisiae deletion strains, strain wtn01, hits give low values 1.02 | S. cerevisiae strains, strain wild type, hits give low values 1.01
